Data taken from PubChem BioAssay (EPA / NIEHS).
Calls of active or inactive are those of the source. How the source made its calls: active means hit-call score of the fitted dose curve at least 0.9, where 1 is the maximum; inactive means score below 0.9.

Key:
[1] = read-out: Interleukin 17F (IL17F), IL17F (gene 112744); assay: BSK_BT_xIL17F: BioMAP Diversity Plus: BT Assay for Interleukin 17F (IL17F) Biomarker Activity (AID 2284243); details: primary human B cells with PBMC
How it was run: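 Human PBMC co-cultured with B cells, compound exposure 24 h; secreted IL-17F quantified by Luminex xMAP, referenced to DMSO control. PBMC viability measured in parallel by Alamar Blue reduction.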

[2] = read-out: Actin alpha 1 (ACTA1), ACTA1 (gene 58); assay: BSK_MyoF_ACTA1: BioMAP Diversity Plus: MyoF Assay for Actin alpha 1 (ACTA1) Biomarker Activity (AID 2284244); details: primary human lung fibroblasts
How it was run: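 Cells were exposed to chemical for 24 h before a-SMA levels were quantified by ELISA in human lung fibroblasts. Increases were fitted against DMSO as negative control; parallel SRB staining (0.1% after 10% TCA fixation, 560 nm) assessed cytotoxicity.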

[3] = read-out: Interleukin 2 (IL2), IL2 (gene 3558); assay: BSK_BT_xIL2: BioMAP Diversity Plus: BT Assay for Interleukin 2 (IL2) Biomarker Activity (AID 2284245); details: primary human B cells with PBMC
How it was run: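 The BT system combines human B cells with peripheral blood mononuclear cells. Twenty-four hours after chemical dosing, secreted IL-2 was measured with xMAP bead technology, and responses were analyzed as increases over DMSO controls.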

[4] = read-out: Basic fibroblast growth factor (bFGF), FGF2 (gene 2247); assay: BSK_MyoF_bFGF: BioMAP Diversity Plus: MyoF Assay for Basic fibroblast growth factor (bFGF) Biomarker Activity (AID 2284246); details: primary human lung fibroblasts
How it was run: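 Chemicals are added to human lung fibroblast cultures and incubated 24 h. bFGF is then measured by ELISA, while parallel cultures receive SRB staining for total protein as a cytotoxicity check. Data are fitted upward against DMSO.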

[5] = read-out: Collagen IV, COL4A1 (gene 1282); assay: BSK_MyoF_CollagenIV: BioMAP Diversity Plus: MyoF Assay for Collagen IV Biomarker Activity (AID 2284247); details: primary human lung fibroblasts
How it was run: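 Human lung fibroblast system, 24 h chemical exposure. Endpoint: Collagen IV by ELISA, upward fit vs DMSO.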

Measured: AC50

Cc1cc(Cl)ccc1OC(C)C(=O)O (stereo not given)
inactive: all assays above

O=S(=O)(C(Cl)(Cl)Cl)C(Cl)(Cl)Cl
active: [1] 3.03 µM | [2] 2.64 µM | [3] 4.48 µM | [4] 3.71 µM | [5] 2.53 µM

N#CCCC(Br)(C#N)CBr (stereo not given)
active: [1] 9.32 µM | [2] 12 µM | [3] 11 µM | [4] 25 µM | [5] 0.914 µM

CCOP(=O)(OCC)SCCSCC
inactive: all assays above

C=CC(Cl)CCl (stereo not given)
active: [5] 0.0311 µM
inactive: all other assays above
